About 83,000 compounds went through this panel and 20% of them were active in at least one assay; those are over-represented in the sample as a whole.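 Cell lines were cultured in 96-well plates, exposed to a single compound concentration, and assessed for percent growth 48 hours later.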 Activity calls are given as the source filed them. The calls were made as follows: active = growth percent below 10; inactive = the rest.

In this assay the test system is HL-60(TB) leukemia. The experiment in a line: NCI-60 one-dose screen, 48 h (100 = growth as untreated, 0 = no growth, -100 = all killed). The settings on record: 10 µM unless noted.
In the case of `COc1cc(C2=NNC(c3ccc(N(C)C)cc3)C2)cc(OC)c1OC` (centres undefined), the growth was -33.6% (active).
On to `C=C(C)[C@@H]1CC[C@]2(C(=O)n3ccnc3)CC[C@]3(C)[C@H](CC[C@@H]4[C@@]5(C)CCCNC(C)(C)[C@@H]5CC[C@]43C)[C@@H]12`, for which the growth was -56.2% (active).
For `CN(CSc1ccc(Cl)cc1)c1ccc(CSc2ccc(Cl)cc2)cc1`, the growth was -16.2% (active).
With `O=C(/C(Cl)=N/O)c1ccc(-c2ccccc2)cc1`, the growth was 69.2% (inactive).
On to `COc1ccc(C(O)(c2ccccc2)C(C(=O)O)c2ccccc2)cc1` (centres undefined), for which the growth was 110% (inactive).
Regarding `CCCNNC(=O)c1ccc(CNC(=O)/C=C/c2ccccc2)cc1`, the growth was 33.4% [2.5 µM] (inactive).
Turning to `COc1cc(C(=O)NNC(=O)c2ccccc2C(=O)O)cc(OC)c1OC`, the growth is 5.84% (active).
For `O=C(CNc1nc(-c2ccc(Cl)cc2)cs1)Nc1ccc(-c2nc3ccccc3s2)cc1`, the growth was 99.3% (inactive).
On to `COc1ccc(-c2cc(/C=C/C(=O)c3cc(OC)c(OC)c(OC)c3)[nH]n2)cc1OC`, for which the growth was -22.9% (active).
With `CCOP1(=O)CC(C)=C(Cl)C(P(=O)(O)O)C1` (centres undefined), the growth was 11.5% (inactive).
Regarding `COc1ccc(-c2cc(Cc3cccs3)c(=O)n(Cn3ccc4ccccc43)n2)cc1`, the growth was 98.4% (inactive).
Turning to `C=CCn1c(C)nc2cc(Nc3nc(Cl)nc4ccccc34)ccc21`, the growth was 84.1% (inactive).
As for `CCCCCCCC/C=C\CCCCCCCCOc1cccc(CC(=O)NCC[N+]2(C)CCCCC2)c1`, the growth is 28% (inactive).
With `COc1ccc(/C(=C\c2ccc3c(c2)OCO3)C(=O)Nc2nc3ccccc3s2)cc1OC`, the growth is 92% (inactive).
With `CCC(=O)Sc1ccccc1C(=O)Nc1ccc(Cl)cc1` the figure was 37.6% (inactive); with `CCC(=O)NC1=C(Cl)C(=O)C(NC(=O)CC)=C(Cl)C1=O`, -51.1% (active); with `O=C(CN1CCN(c2cc3c(cc2F)c(=O)c(C(=O)O)cn3C2CC2)CC1)Nc1ccc(C(=O)/C=C/c2ccc(Cl)cc2)cc1`, 134% (inactive).
For `CCCCCCCCCCCCCCCCOc1ccc(S(=O)(=O)N(C)C)cc1[N+](=O)[O-]`, the growth was 110% (inactive).
In the case of `CCC(C)[C@H](NC(C)=O)C(=O)N[C@@H](CCCNC(=N)N)C(=O)N[C@@H](CCCCN)C(=O)N[C@@H](CC1CCC(O)CC1)C(=O)NC(C(=O)N[C@@H](CCSC)C(=O)N[C@@H](CCCNC(=N)N)C(=O)N[C@@]1(C)CCC/C=C\CCC[C@@](C)(C(=O)NC(C(=O)N[C@@H](CCC(=O)O)C(=O)N[C@@H](CC(C)C)C(=O)N[C@H](C(=O)N[C@@H](CCC(=O)O)C(N)=O)C(C)C)[C@@H](C)O)NC(=O)[C@H](CCC(N)=O)NC(=O)[C@H](CC(C)C)NC(=O)[C@H](CC(C)C)NC1=O)[C@@H](C)O` (some centres undefined), the growth was 97.3% (inactive).
In the case of `O=C(Nc1ncc(Cc2cccc(C(F)(F)F)c2)s1)c1ccc(-n2cnnn2)cc1`, the growth was 70.8% (inactive).
Then `Cc1ccc(NS(=O)(=O)c2ccc(-c3cnc(C4CC4)o3)cc2)cc1`, with 24.3% (inactive).
With `CCNCCNc1cc(-c2ccc(C(=O)OC)cc2)c(C#N)c2nc3ccccc3n12` the figure was -57.2% (active).
Regarding `O=[N+]([O-])c1ccc(/C=C/C=C/c2ccccc2)c(Cl)c1`, the growth was 91.9% (inactive).
For the molecule `CC1(C)CC[C@]2(C(=O)O)CC[C@]3(C)C(=CC[C@@H]4[C@@]5(C)C/C(=C/c6cccnc6)[C@H](O)C(C)(C)[C@@H]5CC[C@]43C)[C@@H]2C1`, the growth was -8.82% [100 µM] (active).
For `O=[N+]([O-])c1ccc2c(c1)Cc1cc(I)ccc1-2`, the growth is 92.8% (inactive).
Then `COc1cc(CCNc2nc3cc(N)cc(N)c3nc2-c2ccccc2)cc(OC)c1`, with -66.1% (active).
With `Nc1nc(N)c2nc3c(nc2n1)CCCCCCCCCC3` the figure was 33.4% (inactive); with `Cc1cccc(N=NC(=S)NNc2cccc(C)c2)c1`, 101% (inactive); with `Nc1ccc(C2=NN(C(=O)c3cc(-c4ccc(Cl)cc4)nc4ccccc34)C(c3ccccc3)C2)cc1` (centres undefined), -6.07% (active).
Then `CC(=O)n1c2ccccc2c2ccccc21`, with 104% (inactive); and `CC1=CC(c2ccco2)=C2C(N)=NNC2N1` (centres undefined), with 106% (inactive).
As for `CC(C)(C)c1cc(C[P+](c2ccccc2)(c2ccccc2)c2ccccc2)cc(C(C)(C)C)c1O`, the growth was -45.3% (active).
On to `COC(=O)C1=C(C)C(=O)CC1`, for which the growth was 86.7% (inactive).
For `O=C(O)C(Cc1ccccc1)N1C(=O)/C(=C/C(Cl)=C/c2ccc([N+](=O)[O-])cc2)SC1=S` (centres undefined), the growth was -8.33% (active).
